SRC1 TRFRET art = flags TR-FRET format artefacts in PPARgamma SRC-1 recruitment agonist screen. TR-FRET detection artefact counter-screen, emission ratio; hits give high values. TR-FRET ratio at 8 µM. 0.34% of 99,000 active; in the data active = TR-FRET ratio above about 2300
SRC3 TRFRET art = counter-screen for PPARgamma SRC-3 recruitment agonists: TR-FRET artefact. PPARgamma/SRC-3 format; hits give high values. TR-FRET ratio at 8 µM. 0.39% of 99,000 active. AID 1048
PPARg SRC-1 ag = promotes SRC-1 coactivator recruitment by human PPARgamma. P37231. PPARgamma-SRC-1 coactivator recruitment biochemical assay. activation, % at 8 µM. 0.41% of 200,000 active; in the data active = activation above about 19%;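 also: 0% = DMSO and 100% = reference agonist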
PPARg SRC3 recr = agonists of human PPARgamma SRC-3 coactivator recruitment | biochemical PPARgamma/SRC-3 coactivator recruitment assay | activation, % at 8 µM | 0.26% of 200,000 active | P37231; in the data active = activation above about 23%;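 also: 0% = DMSO and 100% = reference agonist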
TR-FRET SRC-2 ct = TR-FRET artefact, counter-screen to PPARgamma/SRC-2 agonist assay; hits give high values; TR-FRET ratio at 8 µM; 0.4% of 200,000 active
PPARg SRC2 recr = PPARgamma-driven SRC-2 recruitment agonism. P37231. AID 1032. PPARgamma LBD-SRC-2 recruitment, biochemical. activation, % at 8 µM. 0.34% of 200,000 active; in the data active = activation above about 22%;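 also: 0% = vehicle and 100% = reference agonist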
PPARg SRC2 ag = human PPARgamma SRC-2 recruitment agonism, confirmation; biochemical SRC-2 recruitment by PPARgamma; activation, % at 8 µM; shares compounds with PPARg SRC3 recr; 52% of 790 active; AID 1297; in the data active = activation above about 22%;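 also: 0% = vehicle alone and 100% = reference agonist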
PPARg SRC1 conf = human PPARgamma SRC-1 recruitment agonism, confirmation; 43% of 790 active; activation, % at 8 µM; PPARgamma–SRC-1 coactivator recruitment biochemical assay; shares compounds with PPARg SRC3 recr; AID 1300; in the data active = activation above about 20%;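 also: 0% = vehicle wells and 100% = reference agonist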
PPARg SRC3 ag = human PPARgamma SRC-3 recruitment agonism, confirmation; shares compounds with PPARg SRC3 recr; biochemical PPARgamma-SRC-3 coactivator recruitment, agonist mode; activation, % at 8 µM; 29% of 790 active; AID 1301; in the data active = activation above about 24%;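 also: 0% = vehicle wells and 100% = reference agonist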
Active calls of the source: *; . = no result shown. A selection: hits, their analogues and other compounds. The true share with any hit is near 0.9%. Rule as the data show it, unless noted: active = TR-FRET ratio above about 2000; inactive = the rest.

SMILES	SRC1 TRFRET art	SRC3 TRFRET art	PPARg SRC-1 ag	PPARg SRC3 recr	TR-FRET SRC-2 ct	PPARg SRC2 recr	PPARg SRC2 ag	PPARg SRC1 conf	PPARg SRC3 ag
O=S(=O)(c1ccccc1)N1CCC(O)(CSc2ccc(F)cc2)CC1	1738	1327	-2	3	1641	6	.	.	.
O=[N+]([O-])/C=C\c1ccc(N2CCCC2)c(F)c1	1847	1655	8	7	1626	7	.	.	.
O=c1c2cn[nH]c2[nH]c(=S)n1-c1cccc2ccccc12	2560*	2082*	17	17	2219*	24*	24*	15	17
CCOC(=O)c1c(NC(=O)CSc2nnc(-c3ccccc3)o2)sc(C(C)=O)c1C	.	.	12	20	1725	11	.	.	.
c1ccc2nc(-c3ccc(N4CCOCC4)cc3)ccc2c1	.	.	51*	71*	1544	6	8	7	6
O=C(CSc1c2c(nc3cc(Cl)ccc13)CCCC2)NCCCN1CCOCC1	2212	2060*	25*	12	1791	26*	22	18	14
CC1(C)Cc2c(C#N)c(SCc3ccccc3)nc(N3CCOCC3)c2CO1	.	.	11	-7	1710	2	.	.	.
CCOC(=O)c1sc2ncnc(NCc3ccco3)c2c1C	.	.	9	30*	1926	23*	19	16	10
O=[N+]([O-])c1ccc(C2Nc3cccc4cccc(c34)N2)cc1	1856	1578	21*	7	1698	17	5	1	3
Cc1c(NC(=S)Nc2ccc(Cl)cc2)c(=O)n(-c2ccccc2)n1C	1719	1633	2	-1	1604	6	.	.	.
COc1ccc(S(=O)(=O)N(C)C)cc1NCC(=O)Nc1cccc(C#N)c1	1450	1394	5	0	1518	0	.	.	.
CCOc1ccc(S(=O)(=O)N2CCN(C(=O)c3sccc3C)CC2)cc1	.	.	7	2	1583	7	.	.	.
N#Cc1c(SCC(=O)O)nc(-c2ccccc2)c2c1CCCC2	.	.	17	30*	1727	11	14	11	9
CCOC(=O)CSc1nnc(NCC(=O)OC(C)C)c(=O)[nH]1	.	.	7	7	1728	7	.	.	.
CC(C)COC(=O)C(C)Nc1n[nH]c(=S)[nH]c1=O (stereo not drawn)	2031	1932	8	5	1786	10	.	.	.
O=C(CSc1ncnc2c1oc1ccccc12)NCc1ccc(F)cc1	.	.	58*	63*	3344*	71*	48*	34*	29*
CC(C)Sc1ncnc2c1oc1ccccc12	.	.	36*	38*	1948	33*	45*	33*	30*
COC(=O)CSCC(=O)Nc1nnc(-c2cccc(C)c2)s1	1786	1708	12	1	1713	9	.	.	.
Cn1c(=O)cc(OCCCC(=O)N2CCCCC2)c2ccccc21	.	.	2	11	1780	18	.	.	.
N/C(=N\OC(=O)COc1ccc2ccccc2c1Br)c1ccncc1	1979	1823	3	4	1636	0	.	.	.
CCOC(=O)c1c(NC(=O)CSc2nnc(Cc3ccccc3)o2)sc(C(C)=O)c1C	.	.	16	44*	2328*	36*	20	13	15
Cc1nc2ncccn2c1-c1csc(Nc2ccc(N(C)C)cc2)n1	2311	1862	16	11	1937	24*	15	9	7
Oc1ccc(-c2n[nH]c(=S)n2Cc2ccco2)cc1	.	.	6	-5	1439	6	.	.	.
Cn1c(=O)cc(SCC(=O)Nc2ccc3c(c2)OCO3)c2ccccc21	.	.	32*	43*	2627*	60*	42*	28*	27*

Screening data: PubChem, The Scripps Research Institute Molecular Screening Center
